Measurements published in PubChem BioAssay AID1159580 (chemical genetic matrix, 2015).
Hit rate of the full screen: of about 5,500 compounds, about 2,000 (36%) were called active. Not shown: some 18% with an inconclusive outcome. Rule as the data show it: active = normalized growth mostly below about 0.91 (no sharp cut-off); inconclusive = no clear call, values can overlap the other calls; inactive = mostly above about 0.92. The list shows a part of the results.

Assay: chemical genetic growth profiling, strain panel (AID 1159580);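 also: tested at 20 µM; growth read once vehicle control cultures reached saturation at 30 °C; 1 = growth at the plate median or of vehicle wells; lower values mean less growth of the strain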
Conditions: S. cerevisiae deletion strains, growth OD

Measured: normalized growth

CC1(C)O[C@@H]2CC3C4CCC5=CC(=O)C=C[C@]5(C)C4[C@@H](O)C[C@]3(C)[C@]2(C(=O)CO)O1 (stereo not given in full)
inactive: locus YAL021C, strain ccr4, active compounds read low 1.01 | locus YAL026C, strain drs2, active compounds read low 1.01 | locus YAL030W, strain snc1, active compounds read low 1.01 | locus YBL061C, strain skt5, active compounds read low 1 | locus YBR009C, strain hhf1, active compounds read low 1.01 | locus YBR023C, strain chs3, active compounds read low 1 | locus YBR171W, strain sec66, active compounds read low 0.994 | locus YBR231C, strain swc5, active compounds read low 1.01 | locus YBR279W, strain paf1, active compounds read low 1.01 | locus YCL011C, strain gbp2, active compounds read low 1 | locus YCL016C, strain dcc1, active compounds read low 1.01 | locus YCL061C, strain MRC1, active compounds read low 0.999 | locus YCL069W, strain vba3, active compounds read low 0.995 | locus YCR088W, strain abp1, active compounds read low 0.993 | locus YDL005C, strain med2, active compounds read low 0.999 | locus YDL040C, strain nat1, active compounds read low 1 | locus YDR001C, strain nth1, active compounds read low 0.999 | locus YDR069C, strain doa4, active compounds read low 1 | locus YDR137W, strain rgp1, active compounds read low 0.998 | locus YDR159W, strain sac3, active compounds read low 1.02 | locus YDR195W, strain ref2 1 | locus YDR297W, strain sur2, active compounds read low 1 | locus YDR334W, strain swr1, active compounds read low 1.01 | locus YDR335W, strain msn5, active compounds read low 1.01 | locus YDR392W, strain spt3, active compounds read low 0.983 | locus YEL003W, strain gim4, active compounds read low 1.01 | locus YEL037C, strain rad23, active compounds read low 0.994 | locus YEL061C, strain CIN8 (second series), active compounds read low 1 | locus YER015W, strain faa2, active compounds read low 1.01 | locus YER016W, strain bim1, active compounds read low 0.995 | locus YER111C, strain swi4, active compounds read low 1 | locus YER155C, strain BEM2 (second series), active compounds read low 0.984 | locus YFR010W, strain ubp6, active compounds read low 0.996 | locus YGL167C, strain pmr1, active compounds read low 1.01 | locus YGL173C, strain kem1, active compounds read low 1.01 | locus YGL227W, strain vid30, active compounds read low 0.998 | locus YGL240W, strain doc1, active compounds read low 1.01 | locus YGL253W, strain hxk2, active compounds read low 1 | locus YHR013C, strain ard1, active compounds read low 1.02 | locus YHR027C, strain rpn1, active compounds read low 1.01 | locus YHR030C, strain SLT2, active compounds read low 0.988 | locus YHR079C, strain IRE1, active compounds read low 0.974 | locus YHR142W, strain chs7, active compounds read low 1.01 | locus YJL092W, strain hpr5, active compounds read low 0.997 | locus YJL095W, strain BCK1 (second series), active compounds read low 1.01 | locus YJL095W, strain BCK1, active compounds read low 0.985 | locus YJL115W, strain asf1, active compounds read low 1 | locus YJL129C, strain trk1, active compounds read low 1.03 | locus YJL154C, strain vps35, active compounds read low 0.996 | locus YJL164C, strain tpk1, active compounds read low 1.01 | locus YJL166W, strain qcr8, active compounds read low 1.01 | locus YJL187C, strain SWE1, active compounds read low 1 | locus YJR066W, strain TOR1, active compounds read low 0.95 | locus YKL160W, strain elf1, active compounds read low 1.02 | locus YKR026C, strain gcn3, active compounds read low 0.982 | locus YKR091W, strain srl3, active compounds read low 1.01 | locus YLL001W, strain dnm1, active compounds read low 1 | locus YLL026W, active compounds read low 1 | locus YLL041C, strain sdh2, active compounds read low 1 | locus YLR027C, strain aat2, active compounds read low 1.01 | locus YLR113W, strain HOG1, active compounds read low 0.963 | locus YLR221C, strain rsa3, active compounds read low 1.01 | locus YLR258W, strain gsy2, active compounds read low 1 | locus YLR262C, strain YPT6 (second series), active compounds read low 1.01 | locus YLR320W, strain mms22, active compounds read low 1.01 | locus YLR342W, strain FKS1, active compounds read low 1.02 | locus YLR357W, strain rsc2, active compounds read low 0.976 | locus YLR370C, strain arc18, active compounds read low 1.01 | locus YLR384C, strain iki3, active compounds read low 1.01 | locus YML120C, strain ndi1, active compounds read low 1.01 | locus YMR058W, strain fet3, active compounds read low 1.02 | locus YMR125W, strain sto1, active compounds read low 0.992 | locus YMR129W, active compounds read low 1.01 | locus YMR205C, strain PFK2, active compounds read low 0.978 | locus YMR231W, strain pep5, active compounds read low 1 | locus YNL071W, strain lat1, active compounds read low 0.998 | locus YNL183C, strain NPR1, active compounds read low 0.918 | locus YNL209W, strain ssb2, active compounds read low 1.02 | locus YNL248C, strain rpa49, active compounds read low 1.01 | locus YNL322C, strain KRE1 (second series), active compounds read low 0.998 | locus YNR049C, strain mso1, active compounds read low 1.01 | locus YOR001W, strain rrp6, active compounds read low 1.01 | locus YOR070C, strain gyp1, active compounds read low 1 | locus YOR080W, strain dia2, active compounds read low 1 | locus YOR083W, strain WHI5, active compounds read low 1.02 | locus YOR106W, strain vam3, active compounds read low 1 | locus YOR231W, strain MKK1, active compounds read low 0.983 | locus YOR265W, strain rbl2, active compounds read low 1.01 | locus YOR270C, strain vph1, active compounds read low 1.03 | locus YOR290C, strain snf2, active compounds read low 1.01 | locus YPL051W, strain arl3, active compounds read low 1 | locus YPL078C, strain atp4, active compounds read low 0.995 | locus YPL106C, strain sse1, active compounds read low 0.998 | locus YPL240C, strain hsp82, active compounds read low 1 | locus YPL256C, strain CLN2, active compounds read low 0.996
